Laboratory results reported in ChEMBL document CHEMBL3988442, “University of Dundee, Small-Polar-MMV Screening Library” (2021).
The whole screen tested about 48,000 compounds, of which about 13,000 (27%) showed an effect of 50% or more. The list shows a part of the results.

Each compound was assayed on Wolbachia pipientis (assay: Anti-Wolbachia Cell-Based Screen). Settings: 5 µM.
Format: functional
Design: scale not given: in the data most compounds retested in dose-response had high values

SMILES | Percent Effect
CCc1nc(CC(=O)N2CCC(C(=O)N3CCCCC3)CC2)cs1 | 9.16%
CC(C)NC(=O)C1CCC2(CCN(Cc3cnn(C)c3)CC2)C1.O=C(O)C(F)(F)F (centres undefined) | -6.614%
CC(=O)NCc1ccc(-n2ccnc2C)nc1 | 28.24%
COc1ccc(-c2c(C)nn3c(=N)c(C#N)n[nH]c23)cc1OC | 107.4%
O=c1c2ccc(C(F)(F)F)cc2ncn1CCCN1CCCCC1CO (centres undefined) | 127.8%
CC(C)OCCN1CCN(C(=O)c2cccc(CC#N)c2)CC1 | 4.967%
OCCO[C@H]1C[C@@H](O)C12CCN(Cc1nc(C(F)(F)F)no1)CC2 | 99.64%
CNC(=O)C1(c2cnccn2)CCCN1C(=O)c1ncccc1C (centres undefined) | 109.2%
CCOCc1nc2c(c(N3CC=CC3)n1)CCN(C1CCOCC1)CC2 | -25.57%
O=C(NCC1(N2CCOCC2)CCSC1)Nc1ccccn1 (centres undefined) | 27.17%
CC(C)(CNC(=O)c1ccco1)CNC(=O)c1ccco1 | -33.3%
CCc1cc(CNC(=O)c2cc(NC(=O)C(C)C)ccc2Cl)[nH]n1 | -9.115%
CN(C)S(=O)(=O)N1CCN(C(=O)OC(C)(C)C)CC12CCCCC2 | 120.5%
Cc1nn(C)c(Cl)c1C1CCCN1C(=O)c1nccnc1N (centres undefined) | -5.243%
CN(Cc1ccccc1Cl)C(C(=O)O)c1ccc(F)c(CO)c1 (centres undefined) | -0.8463%
CN(C)C(=O)c1ccccc1NCCCOc1cccc(C#N)c1 | -15.07%
O=C(NCc1ccccc1CN1CCC(O)CC1)Nc1cccnc1 | -0.5671%
O=C(Cc1cn2ccccc2n1)N1CCCC(n2ccnc2)C1 (centres undefined) | 115.6%
CC(C)c1ccc(O)c(C(=O)NC2CCN(c3ncccn3)CC2)c1 | 6.653%
Cc1cnn(CC2CCCN2C(=O)CCc2ccsc2)c1 (centres undefined) | -5.285%
CCC1=N[C@@]2(CC[C@@H]3CN(S(=O)(=O)CC)C[C@@H]32)C(=O)N1CC(C)C | -13.66%
COc1ccc(CC(=O)N2CCN(c3nccn3C)CC2)cc1.Cl | 92.57%
CC(C)(C)c1ncc(CNCC2CN(C3CC3)CCO2)s1 (centres undefined) | 77.82%
Cc1nc(C2CCCN(C(=O)CCCOc3cccc(F)c3)C2)no1 (centres undefined) | -2.46%
CNc1ccnc(N(C)Cc2cc(-c3cccs3)n[nH]2)n1 | 8.932%
Cc1ccc2c(c1)SCC(=O)N2CC(=O)N1CCCC1c1cc(C)no1 (centres undefined) | 3.294%

SMILES | Percent Effect
Cc1nn(CCC#N)c(C)c1CCC(=O)N(C)Cc1ccsc1 | 21.07%
COc1ccc(F)c(CN2CCCC(O)(CNCC(C)(C)C)C2=O)c1 (centres undefined) | 1.776%
O=C(NC1(c2nnn(Cc3ccncc3)n2)CCCC1)c1ccccc1 | -7.35%
Cc1nc2cc(C3CCN(C(=O)c4ccccn4)CC3)nn2c(O)c1C | 104%
CN(C)CCCNC(=O)C(c1cccc(F)c1)N(C)C (centres undefined) | 6.227%
Cc1ncsc1CN1C[C@@H]2COC[C@]2(CNC(=O)c2ccco2)C1.O=C(O)C(F)(F)F | -13.65%
CN(C)Cc1cc(=O)n2c(n1)CN(CC1CC1)CCC2 | 1.173%
O=C(O)C[C@@H]1CCN(C(=O)C2CCCC2)C[C@@H]1CCN1CCCCC1 | 3.998%
COc1cc(-c2nccn2C(C)CCn2cccn2)cc2c1OCO2 (centres undefined) | -13.68%
CC(C(=O)N(C)Cc1ccc(Br)o1)n1cccn1 (centres undefined) | 0.6222%
COc1ccc(CC(=O)NC(CC(=O)O)c2ccc(F)cc2)cc1OC (centres undefined) | 11.02%
C1CC(CN2CC[C@@H]3O[C@@H](c4nnc(C5CC5)o4)C[C@H]3C2)CCO1 | 104.3%
Cc1cnc(N2CC[C@@H]3O[C@H](COCc4ccccn4)CC[C@@H]32)nc1.O=C(O)C(F)(F)F.O=C(O)C(F)(F)F | -4.87%
O=C(CNc1nc(C(F)(F)F)cs1)N1CCc2sccc2C1 | 8.259%
Cc1cc(C(=O)N2CCCC2)ccc1NS(C)(=O)=O | -1.573%
Cc1nn(C)c2nc(-c3ccccn3)nc(NCCC3CCCN3C)c12 (centres undefined) | -7.173%
COCCC(=O)N1CCN(CC2CC2)c2ncccc2C1 | -45.17%
CC(C)Oc1ncccc1CNC(=O)N1CCC1c1ccccc1 (centres undefined) | -10.96%
CC(=O)NCC(=O)N1CCOC2(CCCN(c3cccnc3)C2)C1.O=C(O)C(F)(F)F (centres undefined) | -5.55%
Cc1nccn1C1CCCN(C(=O)CCc2nc(C(C)C)no2)C1 (centres undefined) | 10.57%
O=C(NCC1CC1)c1cnc(-c2ccccc2)nc1 | -4.836%
CN1CC(c2ccccc2)C2(CCN(C(=O)c3cccn3C)CC2)C1=O (centres undefined) | -2.229%
CC(C)(C)SCCN1CC(=O)N2CC[C@@H](O)C[C@H]2C1=O | 105.3%
CC(NCc1ccnc(OC2CCC2)c1)c1cnn(C)c1 (centres undefined) | 127.4%
CN1CCN(S(=O)(=O)c2cccc(S(=O)(=O)C3CCS(=O)(=O)C3)c2)CC1 (centres undefined) | 83.09%
CN1CCC(N(C)C[C@H]2CC[C@@H](Cc3ccc4c(cnn4C)c3)O2)CC1 | -7.23%

SMILES | Percent Effect
CN1[C@H](CO)C[C@H](CNCc2ccc(Cl)c(F)c2)[C@@H]1c1ccccc1F | -19.47%
CC(CNC(=O)NCc1ccc2c(c1)OCO2)CC1(C)OCCO1 (centres undefined) | -13.46%
CCC[C@H]1CN(S(=O)(=O)c2cc(C)ccc2F)C[C@@H]1N | -6.271%
Cn1cc(NC(=O)N2CCC(c3ccccc3)CC2)ccc1=O | -11.38%
CC1(C)CCC(C(=O)N2CCCO2)c2ccccc21 (centres undefined) | 6.18%
Cc1cc(C)c2c(N3CCCN(C(=O)C4CCC4)CC3)ncnc2n1 | 89.28%
O=C(NC1CC1)N1CC[C@H]2[C@H]1CCN2c1nncs1.O=C(O)C(F)(F)F | 6.883%
O=C(O)C(F)(F)F.c1ccc(NC[C@@H]2CCC[C@@H]3CN(c4ncccn4)C[C@@H]32)nc1 | 13.12%
O=C(CCN1CCN(c2ccc3nncn3n2)CC1)N1CCCCC1 | 90.26%
CCOCc1cnc2n1CCN(C(=O)Cc1cccs1)C2C (centres undefined) | 1.059%
CCn1cc(CN2CCN(C)C3(CCC(=O)N(CC4CC4)CC3)C2)cn1 (centres undefined) | 0.5097%
COc1cccc2c1OCC(C(=O)NCCCn1nc(C)c(Cl)c1C)C2 (centres undefined) | -39.79%
Cc1nc(C)n(CC(C)C(=O)N2CCC(N3CCC(O)CC3)CC2)n1 (centres undefined) | -19.51%
Cc1nc(O)cc(CCNC(=O)CC[C@@H]2CCCN3CCCC[C@H]23)n1 | -10.54%
CC(C)N(C)S(=O)(=O)N1CCN(Cc2ccco2)CC1 | -10.02%
CCN(Cc1nccn1C)C(=O)c1ccc(NCC(C)C)nc1 | -32.37%
N[C@@H]1c2ccccc2C2(CCN(C(=O)c3ccccc3O)CC2)[C@H]1O | 0.509%
CCS(=O)(=O)N1CCC2(CCCN(Cc3ccc(F)c(F)c3)C2=O)C1 (centres undefined) | -34.42%
CC(C)CCNc1nnc(C(C)C)s1 | -2.433%
CC(C)Nc1n[nH]c2nc(C3CCN(C(=O)c4ccccn4)C3)ccc12 (centres undefined) | 75.7%
CN1CCN(C(=O)c2cnsn2)c2ccc(F)cc21 | 79.94%
Cc1ncc(CN2CCC(n3cc(-c4ccc(F)cc4)nn3)CC2)cn1 | 6.515%
Cc1cc(CS(=O)(=O)N(C)C(C)c2ccc(Cl)cc2)on1 (centres undefined) | 1.246%
CN(C)Cc1noc2c1CN(Cc1ccc[nH]1)CC2 | 98.7%
CCc1cc(CN(C)Cc2nc(-c3sccc3C)oc2C)on1 | -5.101%
COCCNC(=O)C[C@@H]1COC[C@H]2CN(C(=O)c3cnccn3)C[C@@H]12 | -3.747%

SMILES | Percent Effect
CC1N(CC2CC2)C(=O)COC12CCN(Cc1nccs1)CC2.O=C(O)C(F)(F)F (centres undefined) | -4.952%
CC(NCc1ccccc1O)c1ccc(-n2ccnc2)cc1 (centres undefined) | 4.863%
O=C1CCCCN1CSc1nnnn1-c1ccc(Cl)cc1 | -1.778%
COc1cccc(-c2cccc(CN3C[C@@H]4CC[C@H](C3)N(C)C4=O)c2)c1 | 5.514%
NC(=O)c1cccc(CNC(=O)NCCOc2ccc(F)c(F)c2)c1 | 0.2822%
N#Cc1ccccc1N1CCCN(C(=O)NCc2cc[nH]n2)CC1 | 136.7%
CN1C(=O)CC(C(=O)O)C12CCN(Cc1ccc(Cl)c(Cl)c1)CC2 (centres undefined) | -9.214%
O=C1C(N2CCOCC2)CCCN1Cc1cccc(C(F)(F)F)c1 (centres undefined) | 85.07%
COCCNC(=O)c1cccnc1Oc1ccc(Cl)cc1 | 115.3%
Cc1ccc(C(=O)N2CCCCC2CNC(N)=O)cc1F (centres undefined) | 100.6%
COCc1ccc(C(=O)N2CC[C@H](O)[C@@H](n3ccnc3)CC2)cc1 | 113.2%
Cc1cc(C(=O)N2CCC3(C2)CN(c2cccnc2)C(=O)CN3C)[nH]n1.O=C(O)C(F)(F)F.O=C(O)C(F)(F)F (centres undefined) | 112%
CCCS(=O)(=O)N1CCC2(CC1)CN(CC1CCOC1)c1ccccc12.O=C(O)C(F)(F)F (centres undefined) | 105.4%
CN1CCCN(C(=O)c2cc(CN(C)CCc3ccccc3)on2)CC1 | -31.64%
Cc1cc(C(=O)N2CCN(CC(O)Cn3cccn3)CC2)c(C)o1 (centres undefined) | 3.42%
CC(=O)N1CCN(C(=O)CCOc2ccc(C(C)C)cc2)CC1 | -11.35%
CN(C)C(=O)CN1CCO[C@H]2CN(Cc3ccoc3)C[C@H]21 | 95.5%
CN(CCc1ccccn1)[C@@H]1CCN(c2cccc(C#N)n2)C[C@H]1O | 16.97%
CCn1cc(CN2CCN(Cc3cc(C)cc(C)c3)C(=O)C2)cc1C#N | -8.463%
Cc1cc(C(=O)N2CCc3c(ncn3CCc3ccccc3)C2)on1 | 8.742%
CCSCc1cccc(NC2CCN(C)C2=O)c1 (centres undefined) | -4.409%
CN(Cc1cccnc1)C[C@H]1OC[C@@H]2CCN(c3ncccn3)C[C@@H]21 | -26.32%
CC(C)c1nc2n(n1)CC(NCC(=O)NCCC1=CCCCC1)CC2 (centres undefined) | -9.722%
CCN1CCN(C(=O)c2cccc(CN3CCOCC3)c2)CC1 | 97.52%
O=C(CCNS(=O)(=O)c1ccccc1)NCc1ccoc1 | -4.508%
O=C(CN1CCCCCC1=O)NCC1CCN(c2ccccc2)C1 (centres undefined) | -4.287%
